Data: the supplement of paper PMC3334620
In all, about 33,000 sequences were measured (“E-score (-0.5 to 0.5)”: median about -0.012, highest 2% from about 0.27 on). This is one part of a sample in which the highest values are shown more often than they occur.

What follows are sequences tested against T1, Vhr1 (UniProt P40522) (assay: PBM E-score (8-mer binding enrichment) (E-score (-0.5 to 0.5)); higher = stronger / more preferred TF binding). Details: protein concentration: 200 nM; construct: GST-full length.
T1 sequence: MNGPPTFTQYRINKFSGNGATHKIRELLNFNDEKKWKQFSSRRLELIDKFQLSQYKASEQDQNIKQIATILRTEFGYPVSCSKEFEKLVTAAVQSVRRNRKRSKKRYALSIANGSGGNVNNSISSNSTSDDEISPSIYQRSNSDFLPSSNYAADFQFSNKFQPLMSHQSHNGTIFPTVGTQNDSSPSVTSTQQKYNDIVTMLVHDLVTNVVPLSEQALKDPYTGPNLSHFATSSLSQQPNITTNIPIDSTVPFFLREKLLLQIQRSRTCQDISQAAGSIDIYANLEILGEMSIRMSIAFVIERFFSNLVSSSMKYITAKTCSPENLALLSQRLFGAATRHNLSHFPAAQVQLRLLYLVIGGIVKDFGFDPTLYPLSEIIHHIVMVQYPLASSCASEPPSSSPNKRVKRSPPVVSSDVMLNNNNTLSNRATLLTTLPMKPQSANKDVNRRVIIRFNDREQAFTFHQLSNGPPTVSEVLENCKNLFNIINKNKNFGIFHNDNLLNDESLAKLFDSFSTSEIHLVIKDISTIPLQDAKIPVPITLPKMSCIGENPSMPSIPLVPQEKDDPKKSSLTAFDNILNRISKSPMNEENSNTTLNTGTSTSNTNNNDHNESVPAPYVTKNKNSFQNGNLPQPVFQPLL
Summary of the method: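 Detection of bound protein used fluorescent anti-GST, with scans normalised by masliner. The proteins were GST-tagged yeast transcription factors applied at about 100-200 nM to universal all-10-mer Agilent arrays made double-stranded by primer extension. Each ungapped eight-base word, pooled with its reverse complement, was scored with an E-score from the Universal PBM Analysis Suite.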

Row | Sequence | PBM E-score
1 | CCTCCGAC | -0.0621
2 | CGGAGTAA | 0.0314
3 | ACTCCCTG | 0.276
4 | TAGGAGCA | -0.0685
5 | CCTGATGC | -0.0265
6 | AAGTAACA | 0.0225
7 | ACTCTACA | 0.0564
8 | TCGAGTAA | 0.0538
9 | AAGCCTCG | 0.00094
10 | ATTACTCA | 0.29
11 | ACGACTGC | -0.0133
12 | AGAAGCGC | 0.16
13 | ATATAGAA | 0.11
14 | CTTTATCA | -0.157
15 | ATCCACCA | 0.113
16 | CTTGAGTA | 0.0408
17 | CAATTTTC | -0.0832
18 | AACAGACT | 0.0598
19 | GAGGTGTA | -0.038
20 | CCGAACCA | 0.0572
21 | CTCACATA | 0.186
22 | GGAATCAC | 0.388
23 | AATTGGCT | -0.0912
24 | AATAATCA | 0.203
25 | CGTCATAA | 0.016

Row | Sequence | PBM E-score
26 | AAGAATAC | 0.0498
27 | CCTAGTCA | 0.309
28 | ATGCATGG | 0.28
29 | ATCATTAG | 0.148
30 | AAGTGTGT | 0.0443
31 | ATGAGATA | 0.134
32 | ATGGAGTA | 0.185
33 | GACCCACA | 0.284
34 | TCTGCCAA | -0.205
35 | CACACCTG | 0.207
36 | ACTCGCGA | 0.227
37 | ACTCATGA | 0.369
38 | TAGAGGGA | -0.0999
39 | GCTGACTA | 0.324
40 | CTTACCCC | -0.156
41 | CAGACTAA | 0.117
42 | AGAGTCCG | -0.0962
43 | CAGGGTCA | 0.00801
44 | AATGATTG | 0.199
45 | AGATTCCA | 0.00955
46 | GGTGGTCA | 0.00378
47 | AATGACAC | 0.0353
48 | AACACCAC | 0.0462
49 | GACGCAAC | -0.169
50 | CTGATGGC | 0.0804

Row | Sequence | PBM E-score
51 | ATGGAATC | 0.28
52 | ATGATTCG | 0.412
53 | ACATCGCG | 0.183
54 | CATGATTA | 0.369
55 | ACGACCCT | -0.139
56 | GACTCACC | 0.469
57 | GAATCAAC | 0.247
58 | ATTGAGTA | 0.308
59 | AAAGTCAT | 0.256
60 | ACTGGGTA | -0.00457
61 | CCAAATCG | -0.166
62 | CTACTCAA | 0.113
63 | CCAGCTGC | -0.105
64 | GACGAGTA | 0.077
65 | CCTGAGTA | 0.205
66 | CAATCACG | 0.211
67 | TACGTTGA | 0.0682
68 | CGTCGCGA | 0.181
69 | CAGGACAC | 0.135
70 | ATAATCAT | 0.389
71 | AGTTCTAG | -0.127
72 | ATTCAGGG | 0.108
73 | TCGTCACA | 0.0377
74 | AAAGGTCA | -0.173
75 | ACGGGTCA | -0.077

Row | Sequence | PBM E-score
76 | AATTTAGT | 0.256
77 | AATCATTG | 0.283
78 | ATGGGTGA | 0.322
79 | AGTAATCC | 0.0334
80 | AATGAGAC | -0.113
81 | CCGACTGA | -0.0635
82 | CCGCCAAC | 0.163
83 | CCCACCCC | 0.389
84 | GAGTAACA | 0.286
85 | TAGCGTAA | -0.0878
86 | AGATCCCT | -0.142
87 | AATGGGTA | 0.0928
88 | ATCATTAA | 0.0987
89 | CAAAGCCG | -0.295
90 | AACACACA | 0.33
91 | GCCACCAC | -0.0307
92 | CCGAGTCC | 0.144
93 | TCTGTTCA | 0.151
94 | CAGAGTGA | 0.0508
95 | ACTCATAT | 0.229
96 | CCAGTGGA | -0.118
97 | AAACGCAC | 0.142
98 | GCGGTAGC | 0.0852
99 | CGGACTCC | 0.2
100 | ATGCTGTG | 0.116

Row | Sequence | PBM E-score
101 | GACATGAC | 0.202
102 | CCGACTCG | 0.238
103 | CATCAACG | 0.131
104 | CGTGTCAG | 0.037
105 | CCCAACCA | 0.275
106 | ACCCACTC | 0.282
107 | AATCACCC | 0.38
108 | CAGAAATG | -0.168
109 | TACTCACA | 0.285
110 | CGCGGGAA | 0.105
111 | GGTAGTAA | -0.193
112 | ATCATGGG | 0.272
113 | AATCAAGT | 0.174
114 | AAGGCTCC | -0.172
115 | GAGACTAA | -0.00777
116 | CGATACGA | -0.0911
117 | ACACACCG | 0.223
118 | GATCAACA | -0.0766
119 | ATGTCATC | 0.0412
120 | AAGAGGGT | -0.255
121 | CACTCAGC | 0.044
122 | GATTCGCA | 0.276
123 | ATCAGTCG | 0.23
124 | GACCCAAA | 0.0473
125 | TACGATGA | 0.11

Row | Sequence | PBM E-score
126 | TGCAGCAA | 0.114
127 | GTAGTCAC | 0.441
128 | CGTCACTA | 0.0865
129 | CAGTTACG | -0.125
130 | AGAGGTAT | 0.144
131 | GATTTTGA | 0.0345
132 | GGGTCAGA | -0.0746
133 | ACCCACCA | 0.296
134 | GCTAGAAA | -0.0866
135 | AATTCGCG | -0.02
136 | CGCTTGTC | -0.0745
137 | ATACTGTA | 0.224
138 | ACTTAGGA | -0.198
139 | AACTCCGC | -0.0635
140 | AGGGGGCA | -0.151
141 | AGGCGTGA | 0.019
142 | AATGAGTG | 0.157
143 | GCAGCCGA | 0.0559
144 | AATCATGA | 0.331
145 | AAGCGATT | -0.0711
146 | AGCCAGTG | 0.00862
147 | CGAGTTCC | 0.0292
148 | CTCACCCA | 0.342
149 | GAATCACA | 0.341
150 | ACACTATA | 0.152

Row | Sequence | PBM E-score
151 | CACATGAC | 0.272
152 | CCCCGCCC | 0.258
153 | GCCCCTCC | 0.331
154 | GACTCAGA | 0.308
155 | ACCATAGT | 0.0959
156 | ATACTGTG | 0.0981
157 | ACCGCGGC | 0.0296
158 | AGGCACAT | 0.0884
159 | GACTACAC | 0.315
160 | ATTGAGTC | 0.387
161 | CACCTAGA | -0.0265
162 | AATCACGT | 0.225
163 | AGTCATCG | 0.44
164 | AATCCACC | 0.154
165 | CCCCCTCC | -0.0898
166 | GATTCAGC | 0.149
167 | TAGTTATA | 0.00574
168 | TACAGTCA | 0.294
169 | GCAGCAAC | 0.126
170 | TTTATAAA | -0.0811
171 | AAGCTGCA | -0.00033
172 | GGAACCAA | 0.171
